The structures appear in SMILES notation. Values joined by “and” are separate entries in the source; they are usually repeats but may differ in a detail not shown here. Identical values can stand only once. This is part of a sample that, as a whole, favours compounds with a hit. Of some 79,000 tested, about 15% had one in any assay. Unmarked numbers belong to inactive results. Active and inactive are the calls of the source. Cut-off read from the data, not from the text of the source: active = growth inhibition above about 70%; inactive = the rest.

The nature of assay [1]: NCI Yeast Anticancer Drug Screen. Data for the rad50 strain (AID 155).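 Note: 0% = growth of vehicle-only cultures of the same strain.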 To be noted: S. cerevisiae rad50 strain growth inhibition, stronger effect = higher value. In short, it runs like this:
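Relative growth inhibition (compound vs vehicle) was measured in yeast with a defined repair-gene alteration.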

Assay [2] is described as follows: NCI Yeast Anticancer Drug Screen. Data for the mec2-1 strain (AID 157). Conditions: S. cerevisiae mec2-1 strain, stronger effect = higher value. In short, it runs like this: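 Yeast mec2-1 mutant treated with compound. Readout: growth inhibition vs vehicle controls.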
Assay [3] can be described thus: NCI Yeast Anticancer Drug Screen. Data for the cln2 rad14 strain (AID 165).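 Note: 0% = growth equal to vehicle treated cultures.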 Conditions: S. cerevisiae cln2 rad14 strain, stronger effect = higher value. In outline: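 cln2 rad14 yeast strain; compound exposure; growth inhibition read vs vehicle controls.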
Assay [4] is described as follows: NCI Yeast Anticancer Drug Screen. Data for the bub3 strain (AID 167). To be noted: S. cerevisiae bub3 mutant strain, stronger effect = higher value. In outline: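 Screening used yeast with an engineered genetic alteration affecting cell cycle control. Compound-exposed cultures were compared with vehicle cultures, and reduced growth was taken as inhibition.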
Assay [5] can be described thus: NCI Yeast Anticancer Drug Screen. Data for the mlh1 rad18 strain (AID 175). To be noted: S. cerevisiae mlh1 rad18 strain growth inhibition, stronger effect = higher value. In short, it runs like this:
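Yeast w/ defined DNA-repair lesions; compound exposure; growth vs vehicle controls → % inhibition.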

Assay [6] in a line: NCI Yeast Anticancer Drug Screen. Data for the sgs1 mgt1 strain (AID 161).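 Note: 0% = growth of cultures given vehicle only.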 To be noted: S. cerevisiae sgs1 mgt1 strain, stronger effect = higher value. In short, it runs like this: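 Test agents were incubated with a DNA-repair-mutant yeast strain. Growth was then read and compared against vehicle-treated controls.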
Setting [7] is: at 5.0 µM (retest, dose inferred, filed as 0.5).
Setting [8] is: at 50.0 µM (retest, dose inferred, filed as 5.0).

Take `CC(/C=C/c1cccs1)=N\C(=S)NC(N)=S`: the growth inhibition is -1% in assay [1] (setting [7]); 0% in assay [1] (setting [8]); 3.7% in assay [1] (at 50.0 µM); 10% in assay [2] (setting [7]); 32% in assay [2] (setting [8]); 28.4% in assay [2] (at 50.0 µM). Besides, the growth inhibition in assay [3] (setting [7]) is -1%; in assay [3] (setting [8]), -4%; in assay [3] (at 50.0 µM), 2.05%; in assay [4] (setting [7]) it was 1%; in assay [4] (setting [8]), 52%; in assay [4] (at 50.0 µM), 77.8% (active). For the same molecule, the growth inhibition was -5% in assay [5] (setting [7]), 12% in assay [5] (setting [8]) and 25.9% in assay [5] (at 50.0 µM).
Turning to `OC[P+](CO)(CO)C12CC3CC(CC(C3)C1)C2`, the growth inhibition is 8% in assay [2] (setting [7]); 11% in assay [2] (setting [8]); 71.1% (active) in assay [2] (at 50.0 µM); 35% in assay [6] (setting [7]); 49% in assay [6] (setting [8]); 69.8% in assay [6] (at 50.0 µM). Further, the growth inhibition was 18% in assay [3] (setting [7]); 30% in assay [3] (setting [8]); 67.8% in assay [3] (at 50.0 µM); 5% in assay [4] (setting [7]); 40% in assay [4] (setting [8]); 78% (active) in assay [4] (at 50.0 µM). The growth inhibition in assay [5] (setting [7]) is 11%; in assay [5] (setting [8]), 25%; in assay [5] (at 50.0 µM), 89% (active).
`Nc1ncnc2c1ncn2C1OC(CO)C(O)C1O` (centres undefined): the growth inhibition in assay [1] (at 50.0 µM) was -12.3% and 53.1% and 0.85%; in assay [2] (at 50.0 µM), -10.9% and 11.8% and -9.1%; in assay [6] (at 50.0 µM) it was -1.8% and 43.4% and 5.55%; in assay [3] (at 50.0 µM) it was 14.6% and -0.75% and -5.05%; in assay [4] (at 50.0 µM), 4.6% and 18.7% and 26.4%; in assay [5] (at 50.0 µM), -23.1% and 27.6% and 19.4%.
With `CC1CC(c2ccccc2)CC(C)N1c1ccc2ccccc2c1` (centres undefined), the growth inhibition is 9% in assay [1] (setting [7]); 82% (active) in assay [1] (setting [8]); 77.8% (active) in assay [1] (at 50.0 µM); 13% in assay [2] (setting [7]); 74% (active) in assay [2] (setting [8]); 69.3% in assay [2] (at 50.0 µM). Besides, the growth inhibition was 1% in assay [6] (setting [7]); 77% (active) in assay [6] (at 50.0 µM); 5% in assay [3] (setting [7]); 61% in assay [3] (setting [8]); 36.4% in assay [3] (at 50.0 µM); 0% in assay [4] (setting [7]). Further, the growth inhibition in assay [4] (setting [8]) is 65%; in assay [4] (at 50.0 µM) it was 93.7% (active); in assay [5] (setting [7]), 2%; in assay [5] (setting [8]), 84% (active); in assay [5] (at 50.0 µM), 93.3% (active).
For `COc1cccnc1/C=N/NC(N)=S`, the growth inhibition is -4% in assay [2] (setting [7]); 59% in assay [2] (setting [8]); 69.9% in assay [2] (at 50.0 µM); -4% in assay [6] (setting [7]); 63% in assay [6] (setting [8]); 73.9% (active) in assay [6] (at 50.0 µM). The growth inhibition in assay [3] (setting [7]) is -6%; in assay [3] (setting [8]), 19%; in assay [3] (at 50.0 µM), 48.5%; in assay [4] (setting [7]), 0%; in assay [4] (setting [8]), 60%; in assay [4] (at 50.0 µM) it was 75.5% (active). The growth inhibition in assay [5] (setting [7]) was -5%; in assay [5] (setting [8]) it was 70% (active); in assay [5] (at 50.0 µM), 71.9% (active).
Turning to `CC1=CC(O)C2CC1C2(C)C` (centres undefined), the growth inhibition is 12.1% and 3.35% and 3.95% in assay [1] (at 50.0 µM); -24.1% and -1.15% and -0.85% in assay [2] (at 50.0 µM); -12.6% and 3.35% and -8.95% in assay [6] (at 50.0 µM); 3.25% and -9% and -2.6% in assay [3] (at 50.0 µM); -6.5% and -10.9% and 2.05% in assay [4] (at 50.0 µM); -8.1% and 0.55% and 8.15% in assay [5] (at 50.0 µM).
In the case of `CCCCC(CCc1ccccc1)(C(=O)O)c1ccccc1` (centres undefined), the growth inhibition in assay [1] (setting [7]) was 88% (active); in assay [1] (setting [8]), 99% (active); in assay [1] (at 50.0 µM) it was 99.4% (active); in assay [2] (setting [7]), 87% (active); in assay [2] (setting [8]), 99% (active); in assay [2] (at 50.0 µM), 99.5% (active). Further, the growth inhibition in assay [6] (setting [7]) is 68%; in assay [6] (setting [8]), 99% (active); in assay [6] (at 50.0 µM), 99.7% (active); in assay [3] (setting [7]) it was 88% (active); in assay [3] (setting [8]), 99% (active); in assay [3] (at 50.0 µM), 99% (active). Moreover, the values for the growth inhibition in assay [5] (setting [7]), in assay [5] (setting [8]) and in assay [5] (at 50.0 µM) were 92% (active), 99% (active) and 99.4% (active), respectively.
Take `CCCC(=O)Oc1ccc(-c2ccccc2Br)cc1`: the growth inhibition was 4% in assay [1] (setting [7]); 67% in assay [1] (setting [8]); 92.5% (active) in assay [1] (at 50.0 µM); 3% in assay [2] (setting [7]); 34% in assay [2] (setting [8]); 82.5% (active) in assay [2] (at 50.0 µM). In addition, the growth inhibition in assay [6] (setting [7]) was 10%; in assay [6] (setting [8]), 44%; in assay [6] (at 50.0 µM), 93.5% (active); in assay [3] (setting [7]), 4%; in assay [3] (setting [8]) it was 50%; in assay [3] (at 50.0 µM), 89.2% (active). Also, the growth inhibition in assay [5] (setting [7]) was 2%; in assay [5] (setting [8]), 31%; in assay [5] (at 50.0 µM), 88.1% (active).
As for `O=S(=O)(O)c1ccc(O)c2cc(Nc3ccccc3)ccc12`, the growth inhibition is -3% in assay [2] (setting [7]); -29% in assay [2] (setting [8]); 20.9% in assay [2] (at 50.0 µM); -4% in assay [6] (setting [7]); -31% in assay [6] (setting [8]); 26.2% in assay [6] (at 50.0 µM). For the same molecule, the growth inhibition in assay [3] (setting [7]) was 2%; in assay [3] (setting [8]) it was -37%; in assay [3] (at 50.0 µM) it was -28.6%; in assay [4] (setting [7]) it was 2%; in assay [4] (setting [8]), -25%; in assay [4] (at 50.0 µM), 11.6%. The growth inhibition is 3% in assay [5] (setting [7]), -23% in assay [5] (setting [8]) and 25.5% in assay [5] (at 50.0 µM).
For the molecule `S=C(N/N=C1\C=Cc2ccccc2C1)N/N=C1\C=Cc2ccccc2C1`, the growth inhibition in assay [1] (setting [7]) was 0%; in assay [1] (setting [8]), 17%; in assay [1] (at 50.0 µM), 55.5%; in assay [2] (setting [7]), -4%; in assay [2] (setting [8]), 59%; in assay [2] (at 50.0 µM), 41.4%. Also, the growth inhibition in assay [3] (setting [7]) was 2%; in assay [3] (setting [8]), 4%; in assay [3] (at 50.0 µM), 36.1%; in assay [4] (setting [7]), -3%; in assay [4] (setting [8]), 36%; in assay [4] (at 50.0 µM) it was 62.4%. The growth inhibition in assay [5] (setting [7]) is 18%; in assay [5] (setting [8]), 56%; in assay [5] (at 50.0 µM), 71% (active).
